Pf apPOL block: Pf-apPOL DNA polymerase inhibition; Recombinant Pf-apPOL, molecular beacon fluorescence, 1.5 h; inhibition, % at 10 µM; 210,000 compounds, 0.25% hits
mHTT-CaM PPI inh: disrupts binding of mutant huntingtin to calmodulin. inhibition, % at 15 µM. P42858. AID 1671202. 190,000 compounds, 3.6% hits. AlphaScreen His-mHTT/GST-CaM binding, luminescence
Hits are given with their value; n = inactive; x = no result given; ! = a repeat was not active. In the library only some 3.5% were active in any assay of this set; here they are far more common. Cut-off read from the data, not from the text of the source: active = inhibition above about 50%; inactive = the rest.

SMILES | Pf apPOL block | mHTT-CaM PPI inh
Cc1cc(C)cc(N2C=C(C(=O)N3CCCCC3)S(=O)(=O)c3ccccc32)c1 | n | n
Cc1cc2ccccc2n1CCNS(=O)(=O)c1ccc(Br)cc1 | n | n
CCOC(=O)N1CC2(COC(C)(C)OC2)C1 | n | n
O=C(CSC1CCCC1)N1CCC(c2nnc(-c3ccco3)o2)CC1 | n | 100.0
CCN1c2cc(C)ccc2-n2cccc2C12CCN(C(=O)NCc1ccccc1)CC2 | n | 81.0
O=C(CN1CCN(c2ccccn2)CC1)Nc1ccc(Cl)c(C(F)(F)F)c1 | n | n
COc1ccc(C(/C=C2\N(C)c3ccccc3C2(C)C)C[N+](=O)[O-])cc1 (stereo unspecified) | n | n
CC1(C)CC(C)(c2ccc(Cl)cc2)c2ccccc2N1 (stereo unspecified) | n | 85.0
CC(C)C1C(=O)N(Cc2cn(CCC3OCCO3)nn2)CCS(=O)(=O)N1Cc1ccc(-c2ccc(F)nc2)cc1 (stereo unspecified) | n | n
CCOc1cccc(CNc2ccc(F)c(Cl)c2)c1O | n | 63
CC(C)CNC(=O)c1ccc(NS(=O)(=O)c2ccc([N+](=O)[O-])cc2)cc1 | n | n
COCCN1C(=O)Cc2ccccc2C1C(=O)NC1CCCCCC1 (stereo unspecified) | n | n
c1ccc(C2C3=C(CCCC3)Nc3ncnn32)cc1 (stereo unspecified) | 96.3 | n
COCC(=O)NC1CCN(c2ccccc2C(=O)N2CCCCC2C)CC1 (stereo unspecified) | n | n
O=C(/C=C/c1ccc(-c2ccccc2[N+](=O)[O-])o1)c1ccco1 | n | 70.9
Cc1cc(C(=O)N2CCCC(c3nnc(-c4cccs4)o3)C2)no1 (stereo unspecified) | n | n
COc1cc(Cl)ccc1NC(=O)Cn1nc([N+](=O)[O-])c(Br)c1C | n | n
N#Cc1c(-c2ccco2)cc(-c2ccco2)nc1N | n | x
O=C(NC1CCCc2ccccc21)C1CCN(S(=O)(=O)N2CCCCCC2)CC1 (stereo unspecified) | n | n
O=C(C1CCCN(c2nnc3ccccn23)C1)N1CCCCCC1 (stereo unspecified) | n | n
CC(C)C(NS(=O)(=O)c1cccs1)C(=O)Nc1cccc2c1CCCC2 (stereo unspecified) | n | n
CN(C)C(=O)NC(c1ccccc1)c1cc([N+](=O)[O-])c2cccnc2c1O (stereo unspecified) | n | 100
Cc1nc2nc(SCC(=O)NCc3ccccc3)nn2c(C)c1Cc1ccccc1F | n | n
Cc1ccc(/C=C/C2=NC(=C\c3ccccc3Cl)/C(=O)O2)cc1 | n | n
CCCn1cnnc1C1CCCN(C(=O)CCc2ccccc2)C1 (stereo unspecified) | n | n
SMILES | Pf apPOL block | mHTT-CaM PPI inh
CCOCCCNC(=O)C1(C)CCC(=O)N1CCc1ccc(Cl)cc1 (stereo unspecified) | n | n
OC(COc1ccc(I)cc1)Cn1cnc2ccccc21 (stereo unspecified) | n | 86
COc1ccc(N2CCN(c3ncc4c(n3)CCN(Cc3cccc(F)c3)C4)CC2)cc1 | n | 51
CCC(=O)NCc1nc2c(n1C)CN(C(=O)c1ccc(OC)nc1)CC2 | n | n
O=C(NCc1n[nH]c(=O)c2ccccc12)c1cc(-c2ccco2)[nH]n1 | 77.6 | n
COc1ccc(NC(=O)c2oc3ccc(S(=O)(=O)N4CCCCC4)cc3c2C)c(OC)c1 | n | n
Cc1ccc(C2CC(c3ccc(Br)cc3)=NN2C(=O)CCC(=O)O)cc1 (stereo unspecified) | n | n
Cc1cccc(CN2CCCn3nc(C(=O)NCCN4CCOCC4)cc3C2=O)c1 | n | n
COc1cccc(-c2cc(C(=O)N3CCCC3c3ccc(C)cc3)on2)c1 (stereo unspecified) | n | n
O=C1OC(c2cccc(Cl)c2)=N/C1=C\c1cccs1 | n | 53
N#CC1=C(N)Oc2n[nH]c(-c3ccccn3)c2C1c1ccc([N+](=O)[O-])s1 (stereo unspecified) | n | 99.0
Cc1[nH]nc(-c2ccc(O)c(O)c2O)c1Oc1ccccc1 | n | 97
Cc1cccc(-n2ccnc2SCC(=O)Nc2ccc(F)cc2F)c1C | n | n
COCCNC(=O)N1CCc2[nH]nc(-c3ccccc3)c2C1 | n | n
O=C(C1=C(O)C(=O)N(CCN2CCOCC2)C1c1ccco1)c1cccs1 (stereo unspecified) | n | n
COc1cccc2cc(C(=O)Nc3ccc(N4CCCN(C(=O)C5CC5)CC4)cc3)oc12 | n | 60.6
O=C(NCCCN1CCCC1)c1cc2cn(C3CCCC3)cc2s1 | n | n
CCOC(=O)CC1(NC(=O)N2CCCC2c2cccc(F)c2)CCCCC1 (stereo unspecified) | n | n
Cc1cc(NC(=O)C2CCCN(c3nnc4cccc(C)n34)C2)ccc1F (stereo unspecified) | n | n
Cc1cc(-c2nnc(NC(=O)c3ccn(C)n3)o2)c(C)o1 | n | 68
CC1(C)C(C=C(Cl)Cl)C1C(=O)Nc1ccc([N+](=O)[O-])cc1 (stereo unspecified) | n | 99
O=c1oc2cc3occ(-c4ccc(Cl)cc4)c3cc2c2c1CCC2 | 80 | n
N#Cc1ccc(Oc2ccc(C(=O)Nc3ccccc3)cc2)cc1 | 68 | n
Cc1ccccc1NC(=O)C1CCc2sc(C(=O)N(C)C)cc2C1 (stereo unspecified) | n | n
O=C(NCCn1ccc2ccccc21)C1(c2ccc(Cl)cc2)CCCC1 | n | 83.0
SMILES | Pf apPOL block | mHTT-CaM PPI inh
Cc1ccc(C)c(CN2C(=O)NC3(CCN(C(=O)c4nn(C)c5ccccc45)CC3)C2=O)c1 | n | n
Cc1[nH]nc(-c2ccc(O)cc2O)c1Oc1ccccc1F | n | n
CCOc1ccc(-c2nc3s/c(=C\c4cc(Br)ccc4OC)c(=O)n3n2)cc1 | 55.0 | n
COc1ccc(-c2csc(=Nc3ccc(F)cc3)n2CCO)cc1F | n | 53
Cc1cccc(Cl)c1NC(=O)/C(C#N)=C/c1cc2c(cc1Cl)OCO2 | n | n
CCC(=O)N1CCc2cc(Br)cc(S(=O)(=O)Nc3ccc(F)cc3Cl)c21 | n | n
Cc1ccc(C2=N/C(=C\c3ccccc3Br)C(=O)O2)cc1[N+](=O)[O-] | n | n
CCCC1Nc2c(C(=O)O)ccc([N+](=O)[O-])c2C2C=CCC12 (stereo unspecified) | n | n
Cn1c(C(=O)NC2CC2)cc2c1CCN(Cc1ccc(F)cc1)C2 | n | n
CC1CCC2C(=O)N(c3ccc(NCCc4ccccn4)c([N+](=O)[O-])c3)C(=O)C2C1 (stereo unspecified) | n | n
Nc1ncc(C2=C(Cl)C(O)C(Cl)=C(Cl)C2O)s1 (stereo unspecified) | n | 100.3
CCN(CCCNC(=O)c1ccc2c(c1)NC(=O)C1CCCN21)Cc1ccccc1 (stereo unspecified) | 50 | n
Cc1cc(C(=O)N2CC(c3nc4ccccc4[nH]3)C2)no1 | n | n
COCC(=O)Nc1ccc(Nc2ccccc2)cc1 | n | n
CC12CC(NC(=O)N1c1ccccc1C(F)(F)F)c1cc(Cl)ccc1O2 (stereo unspecified) | n | n
Cc1cc2[nH]c(C(=O)Nc3cccc(C)c3C)c(CN3CCOCC3)c2s1 | n | 53
Oc1c(C(c2ccncc2)N2CCOCC2)ccc2cccnc12 (stereo unspecified) | n | 100
CN1CCN(C(=O)c2ccc(SCc3cccnc3)c([N+](=O)[O-])c2)CC1 | n | n
O=S(=O)(c1cccs1)n1cnc2ccccc21 | n | n
